Assay outcomes deposited in PubChem BioAssay by National Center for Advancing Translational Sciences (NCATS).
Shown is part of a subset that was picked to be rich in hits.
Methyltransferases: Primary Screen for Target Class Profiling of Small Molecule Inhibitors of Methyltransferases. purified enzyme, MTase-Glo SAH luminescence; hits give low values. calls only at 40 µM. 3.9% of 25,000 active. AID 1745853, 2022; call rule not given here
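Each enzyme was reacted with SAM and its substrate, with compounds tested once at 40 uM; SAH formed was read by MTase-Glo luminescence.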
* marks the source's active call; other numbers are inactive results; i = inactive; + = active, no number; ! = not confirmed by another sample. On the % scale 0 is the no-effect control and ±100 the full control effect.

SMILES | Methyltransferases
Cc1ccc(Cn2c(=O)c3ccccc3n3c(=O)n(CC(=O)Nc4cc(C)cc(C)c4)nc23)cc1 | i
CCOc1ccc(NC(=O)N2CCn3cccc3C2C(C)C)cc1 (stereo unspecified) | i
CCCSCCCN1C(=O)c2ccc(-c3ccco3)n2CC1(C)C(=O)NC1CCCC1 (stereo unspecified) | i
O=C(c1ccccc1Cl)N1CCCC(C(=O)N2CCC(c3ccccc3)CC2)C1 (stereo unspecified) | i
COc1cc(F)ccc1-c1nccc2c(=O)cc(-c3cnn(C)c3)oc12 | i
CCCN1C(=O)c2c(C(=O)NCCN3CCOCC3)ncn2CC1(C)C(=O)NCCC(C)C (stereo unspecified) | i
CCOc1ccc(C(=O)Cn2nc3n(CCc4ccccc4)c(=O)c4ccccc4n3c2=O)cc1 | i
CCN1C(=O)c2c(C(=O)NCCc3ccc(OC)c(OC)c3)ncn2CC1(C)C(=O)NC1CCCC1 (stereo unspecified) | i
CCCn1c(=O)c2ccccc2n2c(=O)n(CC(=O)Nc3ccc4c(c3)OCCO4)nc12 | i
C=C1CCC2C(C)(C)CCC[C@]2(C)[C@H]1C/C=C(\CO)C(=O)C(=O)O (stereo partly specified) | i
COC(=O)c1ncn2c1C(=O)N(C1CC1)C(C)(C(=O)NCCCOC(C)C)C2 (stereo unspecified) | i
COCCCN1C(=O)c2nc3ccccc3n2CC1(C)C(=O)NC1CCCCCC1 (stereo unspecified) | i
CCOC(=O)c1ccc(N2C(=O)CSc3c(c4ccccc4n3C)C2C(=O)NCc2ccc(F)cc2)cc1 (stereo unspecified) | i
C=C1C(=O)OC2CC(C)=C(C(C)CCCO[C@@H]3O[C@H](CO)[C@@H](O)[C@H](O)[C@H]3O)C(O)C12 (stereo partly specified) | i
COc1ccc(OC)c(S(=O)(=O)N2CCc3nc(-c4ccc(F)cc4)ncc3C2)c1 | i
COc1ccccc1CN1C(=O)c2cc(-c3ccco3)nn2CC1(C)C(=O)NC1CCCCC1 (stereo unspecified) | i
CC1(C)CC[C@]2(C(=O)O[C@@H]3O[C@H](CO)[C@@H](O)[C@H](O)[C@H]3O)CC[C@]3(C)C(=CCC4[C@@]5(C)C[C@H](O)[C@H](O[C@@H]6OC[C@@H](O)[C@H](O)[C@H]6O)[C@@](C)(CO)C5CC[C@]43C)C2C1 (stereo partly specified) | i
COc1ccccc1CN1C(=O)c2cc3sccc3n2CC1(C)C(=O)NC1CCCCCC1 (stereo unspecified) | i
COc1c(O)cc2c(c1O)[C@@H]1O[C@H](CO)[C@@H](O)[C@H](O)[C@H]1OC2=O | +
CC1(C(=O)NC2CCCCC2)Cn2c(c(-n3cccc3)c3ccccc32)C(=O)N1Cc1ccco1 (stereo unspecified) | i
CC1CCCC(NC(=O)C2(C)Cn3c(nc4ccccc43)C(=O)N2Cc2ccccc2Cl)C1C (stereo unspecified) | i
Brc1c(Br)c(Br)c2n[nH]nc2c1Br | +
CCCNc1ccc2ncc(-c3ccc4[nH]ncc4c3)n2n1 | +
CC(=O)c1ccc(Nc2nc3c(S(=O)(=O)c4ccc(C)c(C)c4)nnn3c3ccc(Cl)cc23)cc1 | i
CCCc1cc2c(-c3ccccc3)cc(=O)oc2cc1OCc1ccc(C(=O)OC)o1 | i
SMILES | Methyltransferases
Cn1c(=O)n(C)c2cc(S(=O)(=O)Nc3ccc(Br)cc3)ccc21 | i
NC(N)=NC(=O)c1cnn(-c2cccc3ncccc23)c1C1CC1 | +
CCc1cccc(C)c1NC(=O)c1ncn2c1C(=O)N(C1CC1)C(C)(C(=O)NCc1ccc(F)cc1)C2 (stereo unspecified) | i
COC(=O)c1cc2n(n1)CC(C)(C(=O)NC1CCCCC1)N(c1ccc(Cl)cc1)C2=O (stereo unspecified) | i
Cc1cnc(-c2cccnc2)n1C1CCN(S(=O)(=O)c2ccc3c(c2)OCCO3)CC1 | i
CCC(C)NC(=O)c1ccc2c(=O)n(C(C)C)c3nn(CC(=O)NC4CCCCC4)c(=O)n3c2c1 (stereo unspecified) | i
CCC(CC)C(c1ccc(Nc2nc3ccccc3s2)cc1)n1cncn1 (stereo unspecified) | +
Cc1cc(N(C)C)ccc1-c1nc2ccc(-c3nc4ccc(N5CCN(C)CC5)cc4[nH]3)cc2[nH]1 | +
Cc1ccc(N2C(=O)c3nc4ccccc4n3CC2(C)C(=O)NC2CCCCC2C)cc1 (stereo unspecified) | i
CC(C)Cn1c(=O)c2ccccc2n2c(SCC(=O)Nc3cccc(Cl)c3)nnc12 | i
Cc1cc2c(cc3n2CC(C)(C(=O)NC2CCCCCCC2)N(CCc2ccccc2)C3=O)o1 (stereo unspecified) | i
CCN1C(=O)c2c(C(=O)NCCc3ccc(C)cc3)ncn2CC1(C)C(=O)NC1CCCC1 (stereo unspecified) | i
CN(CCN1C(=O)c2cc3sccc3n2CC1(C)C(=O)NC1CCCCCCC1)C1CCCCC1 (stereo unspecified) | i
CC1(CO)CC(O)[C@]2(C(=O)O)CCC34CC3(C=CC3[C@]5(C)C(CC[C@]34C)C(C)(CO)[C@@H](O)[C@H](O)[C@@H]5O)C2C1 (stereo partly specified) | +
CCc1ccccc1NC(=O)CSc1nnc2[nH]c(=O)c(C)nn12 | i
O=C(NC1CCCCC1)c1ccc2c(=O)nc3c(-c4ccc(Cl)cc4)n[nH]n3c2c1 | i
